SNCA viab count: GF-AFC viability counterscreen for inhibitors of alpha-synuclein gene (SNCA) expression | HEK-293-SNCA-luc viability, GF-AFC fluorescence, 24 h | Potency, µM (titrated, usually from 57.1 µM), inactives show at the highest dose activity change, negative = cytotoxicity, actives largely listed as cytotoxic | 150,000 tested, 0.12% active | AID 1671193, 2021;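 further: potency means the concentration at half of the fitted maximal effect; 0% = DMSO-treated cells and -100% = medium-only wells without cells; nearly all actives have a fitted effect of over 30% in size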
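Cytotoxicity counterscreen: after 24 h compound treatment of genome-edited SNCA-luciferase HEK-293 cells, live-cell protease substrate GF-AFC read by fluorescence after 30 min; activity scaled between DMSO (0%) and medium-only (-100%), curves Hill-fitted.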
KDM5B inh: Primary screen for KDM5B Histone Demethylases FDH-coupled qHTS. KDM5B demethylase, FDH-coupled NADH fluorescence (FDH is formaldehyde dehydrogenase). Potency, µM (highest dose often 57.7 µM), actives largely listed as inhibitors. 220,000 tested, 2.6% active; further: potency means the concentration at half of the fitted maximal effect; 0% is about no effect; nearly all actives have a fitted effect of over 70% in size
Target sequence (Q9UGL1 whole entry, looked up): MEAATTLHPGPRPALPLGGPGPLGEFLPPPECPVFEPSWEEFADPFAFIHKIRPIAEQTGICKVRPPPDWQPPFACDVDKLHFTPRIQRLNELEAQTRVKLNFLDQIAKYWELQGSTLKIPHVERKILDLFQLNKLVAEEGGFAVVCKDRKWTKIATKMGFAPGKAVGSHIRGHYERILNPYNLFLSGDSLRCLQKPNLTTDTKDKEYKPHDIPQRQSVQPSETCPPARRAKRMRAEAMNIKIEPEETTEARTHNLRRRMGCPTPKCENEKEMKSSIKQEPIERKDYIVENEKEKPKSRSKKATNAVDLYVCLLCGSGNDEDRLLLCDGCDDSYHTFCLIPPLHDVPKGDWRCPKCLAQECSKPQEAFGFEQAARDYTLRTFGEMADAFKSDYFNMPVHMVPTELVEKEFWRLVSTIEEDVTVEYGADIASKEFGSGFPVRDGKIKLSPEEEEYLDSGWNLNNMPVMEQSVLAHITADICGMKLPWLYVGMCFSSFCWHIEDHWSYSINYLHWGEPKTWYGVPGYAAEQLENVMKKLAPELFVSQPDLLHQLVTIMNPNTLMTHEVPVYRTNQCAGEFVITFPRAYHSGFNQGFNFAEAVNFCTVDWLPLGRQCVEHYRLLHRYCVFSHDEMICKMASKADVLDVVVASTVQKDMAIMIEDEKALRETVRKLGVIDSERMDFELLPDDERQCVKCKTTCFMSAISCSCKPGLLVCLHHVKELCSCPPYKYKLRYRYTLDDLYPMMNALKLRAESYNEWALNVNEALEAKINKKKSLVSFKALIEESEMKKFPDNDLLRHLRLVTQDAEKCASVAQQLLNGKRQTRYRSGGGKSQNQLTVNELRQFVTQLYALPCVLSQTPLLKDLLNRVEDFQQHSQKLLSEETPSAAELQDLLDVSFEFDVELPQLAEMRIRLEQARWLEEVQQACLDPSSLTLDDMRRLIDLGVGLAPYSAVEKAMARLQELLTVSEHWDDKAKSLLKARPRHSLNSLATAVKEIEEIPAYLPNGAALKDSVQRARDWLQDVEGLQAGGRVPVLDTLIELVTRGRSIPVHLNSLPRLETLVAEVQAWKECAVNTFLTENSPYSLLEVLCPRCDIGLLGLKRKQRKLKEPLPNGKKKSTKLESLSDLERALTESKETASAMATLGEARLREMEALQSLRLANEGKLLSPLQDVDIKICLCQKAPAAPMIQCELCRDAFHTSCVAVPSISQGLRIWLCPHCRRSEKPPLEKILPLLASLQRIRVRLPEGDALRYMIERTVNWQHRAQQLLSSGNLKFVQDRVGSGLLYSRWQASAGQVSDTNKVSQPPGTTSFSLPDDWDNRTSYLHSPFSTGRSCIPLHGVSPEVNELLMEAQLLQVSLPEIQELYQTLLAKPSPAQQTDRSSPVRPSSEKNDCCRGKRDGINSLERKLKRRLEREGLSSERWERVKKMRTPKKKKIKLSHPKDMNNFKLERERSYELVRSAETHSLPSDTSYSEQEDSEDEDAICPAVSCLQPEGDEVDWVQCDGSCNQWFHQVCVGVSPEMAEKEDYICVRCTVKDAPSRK
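qHTS format, multiple compound concentrations. Buffer 50 mM HEPES pH 7.5/0.01% Tween-20; 200 nM KDM5BΔAP final; 10 min compound preincubation; substrate-mix levels 12.5 µM peptide, 25 µM α-KG, 0.25 mM NAD⁺; 30 min RT; ΔRFU.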
SNCA expr inh: Primary qHTS assay for inhibitors of alpha-synuclein gene (SNCA) expression | HEK-293 SNCA-luciferase knock-in, luminescence, 24 h | Potency, µM (doses to about 57.2 µM), for inactives: top-dose activity change, negative = inhibition, usual class: inhibitors | 140,000 tested, 0.17% active;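 further: potency means the concentration at half of the fitted maximal effect; plate controls were DMSO cells for no effect and cell-free wells for full effect; nearly all actives have a fitted effect of over 45% in size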
IP6K1 inhibitor: Primary qHTS assay for small molecule inhibitors of Inositol hexaphosphate kinase 1 (IP6K1); 140,000 tested, 0.81% active; activity change, % (series mostly up to about 58 µM); IP6K1 kinase, ADP-Glo luminescence, 2 h; active compounds read low; AID 1645851, 2021; Inositol hexakisphosphate kinase 1 (Homo sapiens), Q92551; in the data active means activity change below about -25%; further: on the % scale 0 is the no-effect control and ±100 the full control effect
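ADP-Glo luminescence measures ADP made by human IP6K1 during a 2 h RT reaction with ATP/IP6 (mix at 1.3 mM/130 uM); top library doses 57.5 and 19.1 uM final.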
The depositor's hits bear a star; i = inactive; ? = inconclusive; nt = not tested or not shown; ! = not active in a repeat; [ ] = another dose, or the depositor's remark. An excerpt weighted towards active compounds, which were near 3% of everything screened. Unless noted, the call rests on the fitted dose curve; in most records, active means well fitted curve in the direction sought with a large enough effect; inconclusive means small, poorly fitted or top-dose-only effect, or another doubt; inactive means no such curve, though single readings can be large; an effect the other way counts as inactive or inconclusive.

SMILES	SNCA viab count	KDM5B inh	SNCA expr inh	IP6K1 inhibitor
Cc1cc(SCc2c(F)c(F)c(F)c(F)c2F)nc2ccccc12	nt	i	nt	nt
COc1ccc2nc([C@H]3CCN(Cc4ccncc4)C3)[nH]c2c1	3.3%[87.6 µM]	35.5µM*	21.4%[87.6 µM]	-8.6
COc1ccc(CNC(=O)C2CC(=O)N(c3n[nH]c4cccc(F)c34)C2)cc1OC (stereo not drawn)	12.9%	?	4.9%	-1.3
CNC(=O)c1cc(C2CC2)nc2c1c(C1CCN(C(=O)Cc3ccccc3)CC1)nn2C	nt	nt	nt	-3.8
COc1ccc(C(=O)Oc2ccc3c(=O)c(Oc4ccc(C(C)(C)C)cc4)coc3c2)cc1OC	nt	i	nt	nt
CC(C)N1CCC(CNC(=O)Nc2ccccc2F)C1 (stereo not drawn)	nt	i	nt	nt
Cc1cc(CN(C)Cc2cn(-c3cccc(F)c3)nc2-c2ccc(C)o2)n[nH]1	-6.8%	25.1µM*	31.7%	10.3
Cc1ccccc1CN1Cc2nc(-c3cccc(C(N)=O)c3)ccc2OCC1=O	-22.9%[87.6 µM]	31.6µM*	-6.2%[87.6 µM]	-3.5
CSc1ccc(CNC(=O)c2cc3c(N(C)Cc4ccccc4)nc(C)cn3n2)cc1	6.0%	25.1µM*	-2.3%	-10.3
Cn1cc(NC(=O)C2CC(=O)N(c3n[nH]c4cccc(F)c34)C2)cn1 (stereo not drawn)	5.1%	i	-30.9%	7.0
O=C(c1nccc2ccccc12)N1CCc2c(nc3cc(-c4ccccc4)[nH]n3c2=O)C1	4.2%	?	-5.6%	19.5
CCn1ccnc1CN(C)c1nccc(-c2ccc(C)nc2C)n1	-4.5%	22.4µM*	4.3%	-9.8
COc1cc(F)ccc1-c1nc(-c2c(C)noc2C)cc2cc(C)oc12	1.5%[87.6 µM]	?	68.3%[87.6 µM]	-2.0
Cc1ccc(NC(=O)N2CCc3c(c4ccccc4n3C)C2)cc1C	3.8%	31.6µM*	-22.7%	-1.8
Cn1c(=O)c2c(nc(N3CCCC3)n2Cc2ccccc2Cl)n(C)c1=O	nt	i	nt	nt
CN(C)C[C@@H]1CN(c2ncccn2)C[C@H]1NC(=O)c1ccc(Cl)cc1	4.7%	28.2µM*	?	21.4
O=C(NCC1CCN(c2cc(-c3ccccc3)[nH]n2)CC1)c1ccc[nH]c1=O	-6.0%	31.6µM*	3.2%	8.4
CCOC(=O)[C@@H]1[C@@H](O)C(=O)N(Cc2ccccc2)C12CCN(C(=O)OCC(C)(C)C)CC2	nt	nt	nt	2.2
c1ccc2c(c1)COC1(CCNC1)CN2CC1CCCCC1 (stereo not drawn)	-19.3%[87.6 µM]	?	-19.9%[87.6 µM]	-21.5
COc1ccccc1-c1nc(C(=O)NCCc2ccc(Cl)cc2)n2ccccc12	2.3%	79.4µM*	3.5%	-13.1
Cc1cc(C(=O)COc2ccc3ccc(=O)oc3c2)c(C)n1C1CC1	nt	i	nt	nt
Nc1nc(F)nc2c1ncn2[C@@H]1O[C@H](CO)[C@@H](O)[C@@H]1O	?	nt	8.57µM*!	9.7
O=C(NCc1ccc(C(F)(F)F)cc1)C1CCCN(Cc2cccc(-c3cccs3)c2)C1 (stereo not drawn)	?	nt	?	-1.0
O=C(NCc1nnc2ccc(-c3ccccc3)nn12)c1cc(F)ccc1Cl	-25.2%	17.8µM*	0.2%	11.7
Cc1nn2c(c1-c1ccccc1OCc1ccccc1)N(Cc1ccc(C(=O)O)s1)CCC2	?	?	11.2µM*	21.3
SMILES	SNCA viab count	KDM5B inh	SNCA expr inh	IP6K1 inhibitor
CC1CCCN(C(=O)c2cc3c(s2)CCN(C(=O)c2ccc(Cl)cc2)C3)C1 (stereo not drawn)	-24.7%	i	-5.8%	10.6
COCCNC(=O)c1ccc2nnc(-c3cncc(Cl)c3)n2c1	3.8%	100µM*	24.5%	12.0
COCCNC(=O)c1nc(-c2ccc([S+](C)(=O)[O-])cc2)c2ccccn12	8.2%	i	-19.2%	15.9
CCc1ccc2oc(C(=O)NCC(c3cccs3)N3CCCC3)cc(=O)c2c1 (stereo not drawn)	nt	i	nt	nt
O=C1OCCN1CCNc1ccc(-c2nc(-c3ccccc3F)no2)cn1	-13.9%	28.2µM*	-10.7%	9.8
COc1ccccc1OCCNC(=O)c1ccc(Cn2ccn3nc4c(c3c2=O)CCCC4)cc1	-22.6%	25.1µM*	-21.8%	32.2
CCOc1ccccc1CNC(=O)c1cc2n(n1)CC(c1ccc3c(c1)OCO3)OC2 (stereo not drawn)	8.5%	31.6µM*	?	-15.4
O=C1Nc2ccc(-c3ccccc3)cc2C(=O)N2CCN(C(=O)NC3CCCCC3)C[C@H]12	0.7%[87.6 µM]	i	-4.6%[87.6 µM]	6.3
O=C(O)c1cccc(-c2ccc(F)cc2)c1	nt	i	nt	nt
Cc1cnc(NC(=O)c2ccc3c(c2)OCCN(c2ccccc2)C3)s1	-9.5%[87.6 µM]	28.2µM*	18.7%[87.6 µM]	-10.3
O=C(Cc1ccsc1)Nc1ccc(Br)cc1F	nt	i	nt	nt
COCC1CN(C)CC12CCN(Cc1cnn(C(C)C)c1)CC2 (stereo not drawn)	-6.7%	?	-20.6%	-2.6
CC(C)NC(=O)N[C@H]1CCN2C(=O)c3cc(-c4ccc5c(c4)OCO5)ccc3NC(=O)[C@@H]2C1	0.6%	31.6µM*	7.1%	10.2
N#Cc1cnc(N2CC3CCC(C2)N3CC(F)(F)F)s1	3.7%[87.6 µM]	i	7.8%[87.6 µM]	-3.2
Cc1noc([C@@H]2CN(Cc3ccccc3C)C[C@H]2CO)n1	-8.1%	i	1.2%	-9.4
CN(CC(=O)Nc1ccc(Cl)cc1)Cc1ncc(-c2ccc(F)cc2)o1	nt	i	nt	nt
COc1cc(F)ccc1-c1ccc2ncn(C3CC3)c(=O)c2n1	-2.4%[87.6 µM]	31.6µM*	65.8%[87.6 µM]	12.0
COc1ccc(F)c(F)c1C(=O)c1cnc(NC2CCN(S(C)(=O)=O)CC2)nc1N	?	nt	13.6µM*	-4.2
CN(CCC(O)c1ccccc1)C(=O)c1ccc2oc(-c3cccc(F)c3)nc2c1 (stereo not drawn)	5.8%	22.4µM*	86.4%	0.8
CN1CCC2(C1)CN(Cc1ccccc1)c1ccc(C(=O)NCCOc3ccccc3)cc12 (stereo not drawn)	4.1%	28.2µM*	19.7%	-0.5
CN(C)C[C@@H]1CN(c2ncccn2)C[C@H]1NC(=O)CCn1cccn1	0.8%	28.2µM*	2.6%	6.0
Cn1ccnc1SCC(=O)NC1(C#N)CCCCCC1	nt	i	nt	nt
Cc1cccc(N2CCN(C(=O)CN3CC4(CCCCC4)CC3=O)CC2)n1	-3.7%	31.6µM*	20.9%	0.5
COc1ccc(-c2ocnc2C(=O)Nc2ccc(F)cc2F)cc1	nt	i	nt	nt
O=C1CCCC2=C1C(c1ccccc1)CC(=O)N2c1ccccc1F (stereo not drawn)	nt	i	nt	nt
SMILES	SNCA viab count	KDM5B inh	SNCA expr inh	IP6K1 inhibitor
O=C(O)c1ccc(C=Nc2ccc(Br)cc2)cc1	nt	i	nt	nt
COc1ccc(CNC(=O)Nc2ccc(Cl)cc2C)cn1	nt	i	nt	nt
O=C(Nc1ccc2nnc(-c3ccc(C(=O)N4CCCCC4)cc3)n2c1)C1CCC1	-5.9%	20µM*	?	-10.5
C1=C(c2nc(-c3ccc(N4CCOCC4)cc3)cc3c2ccn3Cc2cccnc2)CCOC1	-0.4%	28.2µM*	-0.7%	0.7
COc1ccc(CNC(=O)c2cc3c(N4CCCC4)nc(C)cn3n2)c(OC)c1	6.8%	28.2µM*	11.5%	-10.2
Cc1cc(C)n2ncc(C(=O)N3CCC(=O)N(CC4CC4)C(C(C)C)C3)c2n1 (stereo not drawn)	13.5%	31.6µM*	3.6%	-4.4
